Hit rate of the full screen: of about 5,500 compounds, about 2,000 (36%) were called active. Another 18% or so got no clear call; they are omitted. Rule as the data show it: active = normalized growth mostly below about 0.91 (no sharp cut-off); inconclusive = no clear call, values can overlap the other calls; inactive = mostly above about 0.92. The list shows a part of the results.
Assay: chemical genetic growth profiling, strain panel (AID 1159580);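 also: tested at 20 µM; growth read once vehicle control cultures reached saturation at 30 °C; 1 = growth at the plate median or of vehicle wells; lower values mean less growth of the strain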
Settings: growth OD

Measured: normalized growth

COc1c(C)c2c(c(O)c1C/C=C(\C)CCC(=O)O)C(=O)OC2
inactive: S. cerevisiae deletion strains, locus YKL190W, strain CNB1, stronger effect = lower value 0.921 | S. cerevisiae deletion strains, locus YLR371W, strain rom2, stronger effect = lower value 0.955 | S. cerevisiae deletion strains, locus YLR384C, strain iki3, stronger effect = lower value 0.983 | S. cerevisiae deletion strains, locus YML016C, strain PPZ1, stronger effect = lower value 0.992 | S. cerevisiae deletion strains, locus YMR307W, strain GAS1, stronger effect = lower value 0.8 | S. cerevisiae deletion strains, locus YNL128W, strain TEP1, stronger effect = lower value 0.868 | S. cerevisiae deletion strains, locus YOL006C, strain TOP1, stronger effect = lower value 0.934 | S. cerevisiae deletion strains, locus YOL012C, strain htz1 0.529 | S. cerevisiae deletion strains, locus YOR061W, strain CKA2, stronger effect = lower value 0.945 | S. cerevisiae deletion strains, locus YOR136W, strain idh2, stronger effect = lower value 0.922 | S. cerevisiae deletion strains, locus YPL241C, strain CIN2, stronger effect = lower value 0.967
active: S. cerevisiae deletion strains, locus YKL009W, strain mrt4, stronger effect = lower value 0.561 | S. cerevisiae deletion strains, locus YKL068W, stronger effect = lower value 0.72 | S. cerevisiae deletion strains, locus YKL085W, strain MDH1 (second series), stronger effect = lower value 0.279 | S. cerevisiae deletion strains, locus YKL085W, strain MDH1, stronger effect = lower value 0.279 | S. cerevisiae deletion strains, locus YKL160W, strain elf1, stronger effect = lower value 0.596 | S. cerevisiae deletion strains, locus YKR001C, strain vps1, stronger effect = lower value 0.493 | S. cerevisiae deletion strains, locus YKR026C, strain gcn3, stronger effect = lower value 0.648 | S. cerevisiae deletion strains, locus YKR091W, strain srl3, stronger effect = lower value 0.763 | S. cerevisiae deletion strains, locus YLL001W, strain dnm1, stronger effect = lower value 0.398 | S. cerevisiae deletion strains, locus YLL026W, stronger effect = lower value 0.533 | S. cerevisiae deletion strains, locus YLL041C, strain sdh2, stronger effect = lower value 0.822 | S. cerevisiae deletion strains, locus YLR027C, strain aat2, stronger effect = lower value 0.514 | S. cerevisiae deletion strains, locus YLR039C, strain RIC1, stronger effect = lower value 0.504 | S. cerevisiae deletion strains, locus YLR058C, strain SHM2, stronger effect = lower value 0.844 | S. cerevisiae deletion strains, locus YLR102C, strain apc9, stronger effect = lower value 0.813 | S. cerevisiae deletion strains, locus YLR113W, strain HOG1, stronger effect = lower value 0.189 | S. cerevisiae deletion strains, locus YLR221C, strain rsa3, stronger effect = lower value 0.376 | S. cerevisiae deletion strains, locus YLR258W, strain gsy2, stronger effect = lower value 0.532 | S. cerevisiae deletion strains, locus YLR262C, strain YPT6 (second series), stronger effect = lower value 0.415 | S. cerevisiae deletion strains, locus YLR262C, strain YPT6, stronger effect = lower value 0.467 | S. cerevisiae deletion strains, locus YLR268W, strain sec22, stronger effect = lower value 0.612 | S. cerevisiae deletion strains, locus YLR320W, strain mms22, stronger effect = lower value 0.443 | S. cerevisiae deletion strains, locus YLR330W, strain CHS5, stronger effect = lower value 0.878 | S. cerevisiae deletion strains, locus YLR342W, strain FKS1 (second series), stronger effect = lower value 0.669 | S. cerevisiae deletion strains, locus YLR342W, strain FKS1, stronger effect = lower value 0.442 | S. cerevisiae deletion strains, locus YLR357W, strain rsc2, stronger effect = lower value 0.779 | S. cerevisiae deletion strains, locus YLR370C, strain arc18, stronger effect = lower value 0.435 | S. cerevisiae deletion strains, locus YLR418C, strain cdc73, stronger effect = lower value 0.816 | S. cerevisiae deletion strains, locus YML032C, strain rad52, stronger effect = lower value 0.626 | S. cerevisiae deletion strains, locus YML120C, strain ndi1, stronger effect = lower value 0.406 | S. cerevisiae deletion strains, locus YML124C, strain tub3, stronger effect = lower value 0.737 | S. cerevisiae deletion strains, locus YMR058W, strain fet3, stronger effect = lower value 0.587 | S. cerevisiae deletion strains, locus YMR078C, strain ctf18, stronger effect = lower value 0.843 | S. cerevisiae deletion strains, locus YMR125W, strain sto1, stronger effect = lower value 0.635 | S. cerevisiae deletion strains, locus YMR129W, stronger effect = lower value 0.571 | S. cerevisiae deletion strains, locus YMR205C, strain PFK2, stronger effect = lower value 0.497 | S. cerevisiae deletion strains, locus YMR223W, strain ubp8, stronger effect = lower value 0.732 | S. cerevisiae deletion strains, locus YMR231W, strain pep5, stronger effect = lower value 0.358 | S. cerevisiae deletion strains, locus YMR263W, strain SAP30, stronger effect = lower value 0.765 | S. cerevisiae deletion strains, locus YNL067W, strain RPL9B, stronger effect = lower value 0.782 | S. cerevisiae deletion strains, locus YNL071W, strain lat1, stronger effect = lower value 0.531 | S. cerevisiae deletion strains, locus YNL153C, strain GIM3, stronger effect = lower value 0.811 | S. cerevisiae deletion strains, locus YNL183C, strain NPR1, stronger effect = lower value 0.0633 | S. cerevisiae deletion strains, locus YNL209W, strain ssb2, stronger effect = lower value 0.653 | S. cerevisiae deletion strains, locus YNL233W, strain BNI4, stronger effect = lower value 0.777 | S. cerevisiae deletion strains, locus YNL248C, strain rpa49, stronger effect = lower value 0.417 | S. cerevisiae deletion strains, locus YNL250W, strain rad50, stronger effect = lower value 0.39 | S. cerevisiae deletion strains, locus YNL271C, strain bni1, stronger effect = lower value 0.335 | S. cerevisiae deletion strains, locus YNL298W, strain CLA4, stronger effect = lower value 0.328 | S. cerevisiae deletion strains, locus YNL307C, strain MCK1, stronger effect = lower value 0.295 | S. cerevisiae deletion strains, locus YNL322C, strain KRE1 (second series), stronger effect = lower value 0.507 | S. cerevisiae deletion strains, locus YNL322C, strain KRE1, stronger effect = lower value 0.877 | S. cerevisiae deletion strains, locus YNR049C, strain mso1, stronger effect = lower value 0.607 | S. cerevisiae deletion strains, locus YNR052C, strain pop2, stronger effect = lower value 0.75 | S. cerevisiae deletion strains, locus YOL147C, strain pex11, stronger effect = lower value 0.675 | S. cerevisiae deletion strains, locus YOR001W, strain rrp6, stronger effect = lower value 0.582 | S. cerevisiae deletion strains, locus YOR069W, strain VPS5, stronger effect = lower value 0.911 | S. cerevisiae deletion strains, locus YOR070C, strain gyp1, stronger effect = lower value 0.583 | S. cerevisiae deletion strains, locus YOR080W, strain dia2, stronger effect = lower value 0.841 | S. cerevisiae deletion strains, locus YOR083W, strain WHI5, stronger effect = lower value 0.581 | S. cerevisiae deletion strains, locus YOR106W, strain vam3, stronger effect = lower value 0.442 | S. cerevisiae deletion strains, locus YOR144C, strain elg1, stronger effect = lower value 0.681 | S. cerevisiae deletion strains, locus YOR184W, strain ser1, stronger effect = lower value 0.345 | S. cerevisiae deletion strains, locus YOR231W, strain MKK1, stronger effect = lower value 0.171 | S. cerevisiae deletion strains, locus YOR265W, strain rbl2, stronger effect = lower value 0.691 | S. cerevisiae deletion strains, locus YOR270C, strain vph1, stronger effect = lower value 0.298 | S. cerevisiae deletion strains, locus YOR290C, strain snf2, stronger effect = lower value 0.359 | S. cerevisiae deletion strains, locus YOR316C, strain cot1, stronger effect = lower value 0.82 | S. cerevisiae deletion strains, locus YPL051W, strain arl3, stronger effect = lower value 0.552 | S. cerevisiae deletion strains, locus YPL055C, strain LGE1, stronger effect = lower value 0.589 | S. cerevisiae deletion strains, locus YPL078C, strain atp4, stronger effect = lower value 0.485 | S. cerevisiae deletion strains, locus YPL106C, strain sse1, stronger effect = lower value 0.661 | S. cerevisiae deletion strains, locus YPL240C, strain hsp82, stronger effect = lower value 0.568 | S. cerevisiae deletion strains, locus YPL256C, strain CLN2, stronger effect = lower value 0.18 | S. cerevisiae deletion strains, locus YPR119W, strain clb2, stronger effect = lower value 0.815 | S. cerevisiae deletion strains, locus YPR141C, strain kar3, stronger effect = lower value 0.575 | S. cerevisiae deletion strains, locus YPR163C, strain tif3, stronger effect = lower value 0.547 | S. cerevisiae deletion strains, locus YPR167C, strain met16, stronger effect = lower value 0.739 | S. cerevisiae deletion strains, strain wtn01, stronger effect = lower value 0.684 | S. cerevisiae strains, strain wild type, stronger effect = lower value 0.819
